Here are results for 14 compounds from PubChem BioAssay (NCATS).

Experiment [1] is described as follows: qHTS of pediatric cancer cell lines to identify multiple opportunities for drug repurposing: Primary screen for NB1643 cells (AID 1347099). Note: nearly all actives have a fitted effect of over 50% in size. Note: potency is the fitted concentration of half-maximal effect. The procedure, abridged: (§1)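 Luminescence from CellTiter-Glo served as readout of metabolically active cells after 48 h compound exposure. Titrations: MIPE 11-point, from 0.78 nM; NPC 8-point, from 0.59 nM (final). Concentration-response curves came straight from the primary screen.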
(Quantitative high-throughput screening tests each substance at several concentrations.)

Experiment [2] is described as follows: qHTS of pediatric cancer cell lines to identify multiple opportunities for drug repurposing: Primary screen for Rh18 cells (AID 1347102). Note: nearly all actives have a fitted effect of over 65% in size. Note: potency is the fitted concentration of half-maximal effect. In outline: (§2)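 Cells (500-1,000/well) in growth media were settled 5 h at 37 degrees C, then given compounds for 48 h. Viability was read as CellTiter-Glo luminescence. Primary runs used MIPE at 11 points (0.78 nM-46 µM) and NPC at 8 points (0.59 nM-46 µM); follow-ups used 11 points.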

Experiment [3] in a line: qHTS of pediatric cancer cell lines to identify multiple opportunities for drug repurposing: Primary screen for control Hh wild type fibroblast cells (AID 1347106).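 Note: series mostly up to about 46 µM; a drop in luminescence marks cytotoxicity and a rise apparent proliferation; nearly all actives have a fitted effect of over 55% in size.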 The procedure, abridged: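 Viability after 48 h compound treatment at 37C, 500-1,000 cells/well, read as ATP luminescence with CellTiter-Glo. Primary screens used 11-point (MIPE, 0.78 nM-46 µM) or 8-point (NPC, 0.59 nM-46 µM) final concentrations; follow-up screens used 11-point dilutions.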

Experiment [4] is described as follows: qHTS of pediatric cancer cell lines to identify multiple opportunities for drug repurposing: Primary screen for Rh30 cells (AID 1347107). Note: series mostly up to about 46 µM; nearly all actives have a fitted effect of over 75% in size. In outline: as §2
Experiment [5] in a line: qHTS of pediatric cancer cell lines to identify multiple opportunities for drug repurposing: Primary screen for LAN-5 cells (AID 1347100). Note: potency is the fitted concentration of half-maximal effect. The procedure, abridged:
as §2

Experiment [6] in a line: qHTS of pediatric cancer cell lines to identify multiple opportunities for drug repurposing: Primary screen for BT-12 cells (AID 1347101). Note: nearly all actives have a fitted effect of over 25% in size. Note: potency is the fitted concentration of half-maximal effect. In outline: (§3)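 Cells (500-1,000/well) rested 5 h, then received compounds for 48 h; metabolically active cells were measured by CellTiter-Glo luminescence. Final concentrations spanned up to 46 µM (MIPE, 11-point) or 0.59 nM-46 µM (NPC, 8-point) in primary screens, 11-point in follow-ups.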

Experiment [7] can be described thus: qHTS of pediatric cancer cell lines to identify multiple opportunities for drug repurposing: Primary screen for RD cells (AID 1347104). Note: nearly all actives have a fitted effect of over 55% in size. Note: potency is the fitted concentration of half-maximal effect. The procedure, abridged: as §1
Experiment [8] can be described thus: qHTS of pediatric cancer cell lines to identify multiple opportunities for drug repurposing: Primary screen for MG 63 (6-TG R) cells (AID 1347105). Note: nearly all actives have a fitted effect of over 50% in size. Note: potency is the fitted concentration of half-maximal effect. The procedure, abridged:
as §1

The nature of experiment [9]: qHTS of pediatric cancer cell lines to identify multiple opportunities for drug repurposing: Primary screen for Rh41 cells (AID 1347108).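 Note: series mostly up to about 46 µM; luminescence drop marks cytotoxic hits; nearly all actives have a fitted effect of over 70% in size.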 The procedure, abridged:
as §1

Experiment [10] in a line: qHTS of pediatric cancer cell lines to identify multiple opportunities for drug repurposing: Primary screen for OHS-50 cells (AID 1347103). Note: nearly all actives have a fitted effect of over 40% in size. Note: potency is the fitted concentration of half-maximal effect. The procedure, abridged:
as §3

Experiment [11] in a line: qHTS of pediatric cancer cell lines to identify multiple opportunities for drug repurposing: Confirmatory screen for A673 cells (AID 1347110).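 Note: potency is the fitted concentration of half-maximal effect; cells exposed to compound for 48 h before the viability read; nearly all actives have a fitted effect of over 65% in size.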 The procedure, abridged: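 qHTS titration format: primary MIPE 0.78 nM-46 µM (11 pts), NPC 0.59 nM-46 µM; confirmation 11 pts. 48 h, CTG luminescence.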
A short description of experiment [12]: qHTS of pediatric cancer cell lines to identify multiple opportunities for drug repurposing: Confirmatory screen for SK-N-MC cells (AID 1347111).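 Note: potency is the fitted concentration of half-maximal effect; cells exposed to compound for 48 h before the readout; nearly all actives have a fitted effect of over 70% in size.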 The procedure, abridged:
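Metabolically active cells were quantified by ATP-dependent luminescence (CellTiter-Glo, 15 min at room temperature) following 48 h treatment. Cells had been plated at 500-1,000 per well and settled for 5 h beforehand.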

A short description of experiment [13]: qHTS of pediatric cancer cell lines to identify multiple opportunities for drug repurposing: Confirmatory screen for LAN-5 cells (AID 1347113). Note: nearly all actives have a fitted effect of over 65% in size. Note: potency is the fitted concentration of half-maximal effect. The procedure, abridged:
as §2

The nature of experiment [14]: qHTS of pediatric cancer cell lines to identify multiple opportunities for drug repurposing: Confirmatory screen for NB-EBc1 cells (AID 1347115).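 Note: cells exposed to compound for 48 h before the viability read; nearly all actives have a fitted effect of over 45% in size.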 Note: potency is the fitted concentration of half-maximal effect. The procedure, abridged:
as §2

Experiment [15] in a line: qHTS of pediatric cancer cell lines to identify multiple opportunities for drug repurposing: Confirmatory screen for MG 63 (6-TG R) cells (AID 1347119). Note: nearly all actives have a fitted effect of over 55% in size. The procedure, abridged: as §2
Experiment [16] in a line: qHTS of pediatric cancer cell lines to identify multiple opportunities for drug repurposing: Primary screen for SK-N-SH cells (AID 1347098). Note: potency is the fitted concentration of half-maximal effect; nearly all actives have a fitted effect of over 65% in size. In outline: as §3
Experiment [17] in a line: qHTS of pediatric cancer cell lines to identify multiple opportunities for drug repurposing: Confirmatory screen for DAOY cells (AID 1347114). In outline: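 Viability measured as metabolically active cells via CellTiter-Glo luminescence following 48 hours of compound exposure, 11-point dilutions in confirmatory testing. 500-1,000 cells/well plated 5 hours before dosing; controls were DMSO and 2.3 µM bortezomib.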

Records with an inconclusive call do not appear. Activity calls are given as the source filed them. Calls come from the whole dose curve; as a rule, active = well fitted curve in the direction sought with a large enough effect; inconclusive = small, poorly fitted or top-dose-only effect, or another doubt; inactive = no such curve, though single readings can be large; an effect the other way counts as inactive or inconclusive.

Regarding `Oc1c(I)cc(I)c2cccnc12`, the Potency result in experiment [1], in experiment [2], in experiment [3] and in experiment [4] was “inactive” in each case.
For `CCCCCCc1ccc(O)cc1O`, the Potency result in experiment [1], in experiment [5], in [6], in [2], in experiment [7] and in experiment [8] was “inactive” in each case. Moreover, the Potency entry in experiment [3], in [4] and in experiment [9] was “inactive” throughout.
With `CC(=O)O[C@]1(C(C)=O)CC[C@H]2[C@@H]3C[C@H](C)C4=CC(=O)CC[C@]4(C)[C@H]3CC[C@@]21C`, the Potency entry in experiment [1], in [2], in experiment [3], in [13], in experiment [14] and in [15] was “inactive” throughout. Also, the Potency in [10] is 24.6 µM (active); in experiment [11], 1.31 µM (active); in experiment [12] it was 23.3 µM (active).
In the case of `CCCSS/C(CCO)=C(\C)N(C=O)Cc1cnc(C)nc1N`, the Potency entry in [6], in [2], in experiment [3] and in experiment [4] was “inactive” in each case. The Potency in experiment [10] is 21.9 µM (active).
As for `CN(C)CC/C=C1\c2ccccc2Sc2ccc(Cl)cc21`, the Potency entry in experiment [1], in [8], in experiment [3] and in experiment [4] was “inactive” in each case. In addition, the Potency in [10] was 30.9 µM (active).
Regarding `COc1ccc(CCN2CCC(Nc3nc4ccccc4n3Cc3ccc(F)cc3)CC2)cc1`, the Potency in experiment [16] is 6.12 µM (active); in experiment [5], 23.7 µM (active); in [10], 30.9 µM (active); in [7], 26.6 µM (active); in [8], 16.8 µM (active).
For `C[C@@H]1CN(CCCn2c3ccccc3c3ccccc32)C[C@H](C)N1`, the Potency in [16] was 9.7 µM (active); in [7], 26.6 µM (active); in [13], 32.9 µM (active); in experiment [17], 20.8 µM (active); in experiment [14], 14.7 µM (active). For the same compound, the Potency entry in experiment [1], in experiment [8], in experiment [3], in [4], in experiment [9] and in [15] was “inactive” each time.
Regarding `Nc1ccc(C(=O)Nc2ccccc2N)cc1`, the figures for the Potency in experiment [1], in experiment [5] and in experiment [2] were 7.5 µM (active), 6.68 µM (active) and 16.8 µM (active), respectively. The Potency result in experiment [3] and in [4] was “inactive” each time.
As to `CC(C)=CCC1C(=O)N(c2ccccc2)N(c2ccccc2)C1=O`, in experiment [5], the Potency is 29.9 µM (active). In addition, the Potency entry in [2], in [7], in [8], in [3] and in experiment [9] was “inactive” in each case.
Take `O=C(N/N=C/c1ccccc1O)c1ccncc1`: the Potency in [1] was 3.35 µM (active); in experiment [5] it was 2.99 µM (active); in [6], 6.17 µM (active); in experiment [10] it was 5.5 µM (active).
For `CCCCCCCCCCOCC(O)CN` (stereo unspecified), the Potency result in experiment [1] and in experiment [4] was “inactive” in each case. In addition, the Potency is 23.7 µM (active) in [2] and 30.9 µM (active) in [10].
As for `CCCCCC=CCC=CCCCCCCCC(=O)OCC`, the Potency entry in experiment [1], in experiment [5], in [6], in experiment [2], in [10] and in [7] was “inactive” in each case. In addition, the Potency entry in experiment [8], in experiment [3], in experiment [4] and in experiment [9] was “inactive” throughout.
On to `COC(=O)C1=C(C)NC(C)=C(C(=O)O[C@@H]2CCCN(Cc3ccccc3)C2)[C@@H]1c1cccc([N+](=O)[O-])c1`, for which the Potency in [16] is 30.7 µM (active); in experiment [10] it was 19.5 µM (active). Besides, the Potency result in experiment [1], in experiment [7], in experiment [3] and in experiment [4] was “inactive” each time.
As to `NC(=O)C(=O)N/N=C/c1ccc([N+](=O)[O-])o1`, the values for the Potency in experiment [1] and in experiment [5] were 21.1 µM (active) and 29.9 µM (active), respectively. Besides, the Potency result in [3] is “inactive”.
